About 2,000 (36%) of roughly 5,500 compounds were called active. About 18% were inconclusive and are not listed. This is one part of the list. A number with no mark means an inactive call. No stated cut-off is given here; in the data, active means normalized growth mostly below about 0.91 (no sharp cut-off); inconclusive means no clear call, values can overlap the other calls; inactive means mostly above about 0.92.

Our source for the normalized growth values is PubChem BioAssay AID1159580 (chemical genetic matrix, 2015).

A short description of the test: chemical genetic growth profiling, strain panel (AID 1159580).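 Further: tested at 20 µM; growth read once vehicle control cultures reached saturation at 30 °C; 1 = growth at the plate median or of vehicle wells.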 Particulars: S. cerevisiae deletion strains, growth OD.
Where [1] appears, read: locus YAL040C, strain CLN3, stronger effect = lower value.
The mark [2] stands for this setting: locus YCL061C, strain MRC1 (second series), stronger effect = lower value.
Setting [3] is: locus YDR363W, strain ESC2, stronger effect = lower value.
[4] abbreviates: locus YER002W, strain NOP16, stronger effect = lower value.
Where [5] appears, read: locus YGR078C, strain PAC10, stronger effect = lower value.
[6] abbreviates: locus YGR229C, strain SMI1, stronger effect = lower value.
The mark [7] stands for this setting: locus YMR307W, strain GAS1, stronger effect = lower value.
The mark [8] stands for this setting: locus YNL153C, strain GIM3, stronger effect = lower value.
Where [9] appears, read: locus YNL175C, strain NOP13, stronger effect = lower value.
[10] abbreviates: locus YNL197C, strain WHI3, stronger effect = lower value.
The mark [11] stands for this setting: locus YNL224C, strain SQS1, stronger effect = lower value.
[12] abbreviates: locus YOR083W, strain WHI5 (second series), stronger effect = lower value.
[13] abbreviates: locus YJR075W, strain HOC1, stronger effect = lower value.
[14] abbreviates: locus YMR263W, strain SAP30, stronger effect = lower value.
The mark [15] stands for this setting: locus YNL128W, strain TEP1, stronger effect = lower value.
Setting [16] is: locus YPL241C, strain CIN2, stronger effect = lower value.
Where [17] appears, read: locus YNL322C, strain KRE1, stronger effect = lower value.

For `NC(=O)C1=CN(C2OC(COP(=O)(O)OP(=O)(O)OC[C@H]3O[C@@H](n4cnc5c(N)ncnc54)C(OP(=O)(O)O)[C@H]3O)C(O)C2O)C=CC1` (stereo partly drawn), the normalized growth is 0.989 under setting [1]; 0.997 under setting [2]; 0.976 under setting [3]; 0.977 under setting [4]; 0.979 under setting [5]; 1 under setting [6]. Besides, the normalized growth by setting is: under setting [7], 1; under setting [8], 1.02; under setting [9], 0.98; under setting [10], 0.986; under setting [11], 1; under setting [12], 0.991.
Regarding `CCCN1CCC[C@@H](c2cccc(O)c2)C1`, the normalized growth by setting is: under setting [1], 0.98; under setting [2], 1; under setting [3], 1.03; under setting [4], 0.983; under setting [5], 0.984; under setting [6], 0.999. The normalized growth reads like this: under setting [13], 1; under setting [14], 1; under setting [7], 0.996; under setting [15], 0.999; under setting [9], 1.01; under setting [10], 0.446 (active). In addition, the normalized growth was 0.993 under setting [11], 1.01 under setting [12] and 0.999 under setting [16].
Regarding `CCCN1CCC[C@H](c2cccc(O)c2)C1`, the normalized growth was 1 under setting [1]; 0.999 under setting [2]; 1.03 under setting [3]; 0.988 under setting [4]; 1.01 under setting [5]; 1 under setting [6]. Besides, the normalized growth runs as follows: under setting [14], 0.993; under setting [7], 0.992; under setting [15], 1.01; under setting [8], 1.18; under setting [9], 0.995; under setting [10], 1.01. In addition, the normalized growth reads like this: under setting [11], 1; under setting [17], 1; under setting [12], 1; (locus YPL055C, strain LGE1, stronger effect = lower value) 0.994; under setting [16], 1.01.
Regarding `CCCN1CCC[C@@H](c2cccc(C#N)c2)C1`, the normalized growth runs as follows: (locus YAL013W, strain DEP1, stronger effect = lower value) 1.01; under setting [1], 0.986; under setting [2], 1.01; (locus YDR150W, strain NUM1, stronger effect = lower value) 0.994; under setting [3], 1.04; under setting [4], 0.989. The normalized growth is 1.04 under setting [6]; 1 under setting [13]; 1.01 under setting [14]; 0.993 under setting [9]; 1.04 under setting [10]; 1.01 under setting [11]. In addition, the normalized growth was 1 under setting [17] and 0.978 under setting [12].
